# Laboratory results taken from PubChem BioAssay (EPA / NIEHS).
# Records with an inconclusive call do not appear. Activity calls are given as the source filed them. The calls were made as follows: active = hit-call score of the fitted dose curve at least 0.9, where 1 is the maximum; inconclusive = response in the unintended direction; inactive = score below 0.9.
# Experiment: ATG_Hpa5_TRANS: Attagene TRANS-FACTORIAL HepG2 Assay for human GAL4-Hpa5 Hepatocyte Transcription Factor Basal Promoter (AID 2282975);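 also: hits are increases in reporter mRNA over DMSO baseline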
# Settings: HepG2 Attagene GAL4-Hpa5 transcription reporter
# Method: ATG_TRANS is a cell-based, multiplexed-readout assay that uses HepG2, a human liver cell line, with measurements taken at 24 hours after chemical dosing in a 24-well plate.ATG_Hpa5_TRANS is one of 30 assay component(s) measured or calculated from the ATG_TRANS assay. It is designed to make measurements of mRNA induction, a form of inducible reporter, as detected with fluorescence intensity signals by Reverse transcription polymerase chain reaction (RT-PCR) and Capillary electrophoresis technology.Data from the assay component ATG_Hpa5_TRANS was analyzed into 1 assay endpoint. This assay endpoint, ATG_Hpa5_TRANS, was analyzed in the positive analysis fitting direction relative to DMSO as the negative control and baseline of activity. Using a type of inducible reporter, measures of mRNA for gain-of-signal activity can be used to understand the background control at the transcription factor-level as they relate to the gene . Furthermore, this assay endpoint can be referred to as a secondary readout, because this assay has produced multiple assay endpoints where this one serves a background control function. To generalize the intended target to other relatable targets, this assay endpoint is annotated to the background measurement intended target family, where the subfamily is internal marker.
# Human liver HepG2 cells are transiently transfected with multiple reporter transcription units (MRTUs) in 6-well plates using FuGene 6 reagent (Roche; 3 ml FuGene/1 mg DNA). The MRTU constructs are regulated by a cis-regulating element (promoter). […] A major difference between the CIS and TRANS system is that in CIS activities of endogenous TFs are measured, whereas the TRANS assay evaluates changes in activities of exogenous, chimeric NR-Gal4 proteins. […] At the end of 24 hour incubation, total RNA was isolated using TriZol reagent (Invitrogen). The isolated RNA is then reverse-transcribed using oligo(dT) primer and Mo-MLV reverse transcriptase (Invitrogen) with DNAse I (Ambion) treatment for 30 min. The one-tenth of the produced cDNA was amplified by PCR using Taq DNA polymerase (Invitrogen) and two reporter sequence-specific primers. The PCR products were fluorescently labeled by primer extension with 6-arboxyfluorescein (6-FAM) 5'-labeled reporter sequence-specific primer (2 min at 95 C, 20 s at 68 C and 10 min at 72 C) and these products were digested with 5U of HpaI (New England Biolabs) for 2h at 37 C. The fragments were purified using Qiaquick PCR columns (Qiagen), analyzed on an ABI 3130xL genetic analyzer (Applied Biosystems) with peak positions identified by using a set of X-rhodamine (ROX)-labeled MapMarker1000 molecular weight standards (BioVentures). The raw capillary electrophoresis data was processed using Attagraph software (Attagene).
row,SMILES,outcome
1,Fc1ccc(Oc2ccnc3cc(Cl)cc(Cl)c23)cc1,inactive
2,CO/C=C(/C(=O)OC)c1ccccc1Oc1cc(Oc2ccccc2C#N)ncn1,inactive
3,O=C(Nc1ccccc1)Nc1ccnc(Cl)c1,inactive
4,COP(=S)(OC)Oc1nc(Cl)c(Cl)cc1Cl,inactive
5,O=C(O)c1nc(Cl)ccc1Cl,inactive
6,CCCCC(CC)COC(=O)c1ccccc1C(=O)OCC(CC)CCCC (stereo not drawn),inactive
7,COc1ccc(C(c2ccc(OC)cc2)C(Cl)(Cl)Cl)cc1,inactive
8,CCCC1COC(Cn2cncn2)(c2ccc(Cl)cc2Cl)O1 (stereo not drawn),inactive
9,COC(=O)N(OC)c1ccccc1COc1ccn(-c2ccc(Cl)cc2)n1,inactive
10,CCCCNC(=O)OCC#CI,inactive
11,CCOC(=O)C(Cl)Cc1cc(-n2nc(C)n(C(F)F)c2=O)c(F)cc1Cl (stereo not drawn),inactive
12,CCOP(=S)(OCC)SCn1c(=O)oc2cc(Cl)ccc21,inactive
13,Cc1cc(Cl)ccc1OCC(=O)O,inactive
14,CCCN(CCC)c1c([N+](=O)[O-])cc(S(N)(=O)=O)cc1[N+](=O)[O-],inactive
15,Cc1c(F)c(F)c(COC(=O)C2C(/C=C(\Cl)C(F)(F)F)C2(C)C)c(F)c1F (stereo not drawn),inactive
16,N#CC(CCc1ccc(Cl)cc1)(Cn1cncn1)c1ccccc1 (stereo not drawn),inactive
17,Cc1ccc(-c2c(Cl)nc(C#N)n2S(=O)(=O)N(C)C)cc1,inactive

row,SMILES,outcome
1,CCOc1cc(Oc2ccc(C(F)(F)F)cc2Cl)ccc1[N+](=O)[O-],inactive
2,C=CCC1=C(C)[C@@H](OC(=O)[C@@H]2[C@@H](C=C(C)C)C2(C)C)CC1=O,inactive
3,COC(=O)C(C)Oc1ccc(Oc2ccc(Cl)cc2Cl)cc1 (stereo not drawn),inactive
4,C=CC1(C)OC(=O)N(c2cc(Cl)cc(Cl)c2)C1=O (stereo not drawn),inactive
5,CC(C)C1(C)N=C(c2nc3ccccc3cc2C(=O)O)NC1=O (stereo not drawn),inactive
6,C#CCOS(=O)OC1CCCCC1Oc1ccc(C(C)(C)C)cc1 (stereo not drawn),inactive
7,CNC(=O)ON=CC(C)(C)SC,inactive
8,CC1COC(Cn2cncn2)(c2ccc(Oc3ccc(Cl)cc3)cc2Cl)O1 (stereo not drawn),inactive
9,CC(C)Oc1cc(-n2nc(C(C)(C)C)oc2=O)c(Cl)cc1Cl,inactive
10,COc1nc(NC(C)C)nc(NC(C)C)n1,inactive
11,COP(N)(=O)SC (stereo not drawn),inactive
12,CCNc1nc(Cl)nc(NCC)n1,inactive
13,CC(Oc1ccc(Cl)cc1Cl)C(=O)O (stereo not drawn),inactive
14,OC(c1ccc(Cl)cc1)(c1cncnc1)c1ccccc1Cl (stereo not drawn),inactive
15,CCc1nn(C)c(C(=O)NCc2ccc(C(C)(C)C)cc2)c1Cl,inactive
16,COc1nc(C)nc(NC(=O)NS(=O)(=O)c2ccccc2CCC(F)(F)F)n1,inactive
